# High-throughput results: PubChem, National Center for Advancing Translational Sciences (NCATS)
# Only some compounds are listed: those with a hit (about 7.3% of all), similar ones and a draw of the others.
# NPC1 prom act: NPC1 promoter activation; Huh7 NPC1 promoter luciferase reporter, 24 h; Potency, µM (doses to about 9.22 µM), for the others: at the top dose activation, actives largely listed as activators; hit rate 2.4% among 320,000; note: % of control where 0% means no effect; nearly all actives have a fitted effect of over 60% in size
#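 Luminescence read-out of NPC1 promoter-driven luciferase in stably transfected Huh7 cells; compounds delivered in DMSO and left 24 h at 37C, 5% CO2, qHTS titration format.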
# SMN2 splice enh: SMN2 splice variant enhancement; HEK293 SMN2-luciferase splicing reporter, luminescence, 30-36 h; Potency, µM (highest dose often 46.1 µM), for the others: at the top dose activity change, positive = activation, most hits filed as activators; hit rate 2.8% among 210,000; AID 1458; note: % of control where 0% means no effect; nearly all actives have a fitted effect of over 55% in size
#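 qHTS luciferase splicing reporter: luminescence rises when SMN2 exon 7 is included in transfected HEK293 cells. Compound exposure lasted 30-36 h at 37C, with 4.5 mM final sodium butyrate as control, followed by a ONE-Glo read.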
# uPA generation: inhibitors of cell surface uPA generation; cell surface uPA generation assay, qHTS; Potency, µM (series often up to 38.3 µM), without a hit: at the top dose activity change, negative = inhibition, actives largely listed as inhibitors; hit rate 0.31% among 330,000; active = well fitted inhibition curve with a large enough effect; inconclusive = small, poorly fitted or top-dose-only effect; inactive = no such curve, though single readings can be large or run the other way; tested in mouse RAW 264.7 cells; note: % is set by controls: 0 for no effect and ±100 for the full control effect; nearly all actives have a fitted effect of over 55% in size
# ELG1 genotox: genotoxicity induction in ELG1-luciferase HEK293T cells | hit rate 1.3% among 330,000 | HEK293T ELG1-luciferase reporter, luminescence, 16 h | AID 504466 | Potency, µM (doses to about 46 µM), inactives show at the highest dose activity change, positive = activation, hits mostly activators; note: % of control where 0% means no effect; nearly all actives have a fitted effect of over 60% in size
#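 Quantitative HTS format in 1536-well plates. HEK293T ELG1-luciferase reporter cells receive test compound and are incubated 16 hr at 37 °C, 5% CO2; ONE-Glo added, 30 min room temperature, then luminescence read.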
# Rab9 promoter act: activates the Rab9 promoter; Huh7 Rab9 promoter-luciferase reporter, luminescence, 24 h; Potency, µM (doses to about 9.22 µM), for inactives: top-dose activation, negative = inhibition, most hits filed as activators; hit rate 2.8% among 320,000; AID 485297; note: % of control where 0% means no effect; nearly all actives have a fitted effect of over 60% in size
#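 Promoter activation is measured as luciferase luminescence in Huh7 cells stably transfected with a Rab9 promoter–luciferase construct, following 24 h compound exposure at 37 °C and 10 min reagent incubation at ambient temperature.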
# FLuc counter: inhibits or activates purified firefly luciferase, miR-21 counter-screen. P08659. purified FLuc, Km substrates, luminescence inhibition. Potency, µM (titrated, usually from 57.5 µM), inactives show top-dose activity change, negative = inhibition, actives largely listed as inhibitors. hit rate 6.9% among 360,000;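 note: plate controls were vehicle for no effect and reference inhibitor for full effect; nearly all actives have a fitted effect of over 55% in size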
# Target sequence (P08659 whole entry, looked up): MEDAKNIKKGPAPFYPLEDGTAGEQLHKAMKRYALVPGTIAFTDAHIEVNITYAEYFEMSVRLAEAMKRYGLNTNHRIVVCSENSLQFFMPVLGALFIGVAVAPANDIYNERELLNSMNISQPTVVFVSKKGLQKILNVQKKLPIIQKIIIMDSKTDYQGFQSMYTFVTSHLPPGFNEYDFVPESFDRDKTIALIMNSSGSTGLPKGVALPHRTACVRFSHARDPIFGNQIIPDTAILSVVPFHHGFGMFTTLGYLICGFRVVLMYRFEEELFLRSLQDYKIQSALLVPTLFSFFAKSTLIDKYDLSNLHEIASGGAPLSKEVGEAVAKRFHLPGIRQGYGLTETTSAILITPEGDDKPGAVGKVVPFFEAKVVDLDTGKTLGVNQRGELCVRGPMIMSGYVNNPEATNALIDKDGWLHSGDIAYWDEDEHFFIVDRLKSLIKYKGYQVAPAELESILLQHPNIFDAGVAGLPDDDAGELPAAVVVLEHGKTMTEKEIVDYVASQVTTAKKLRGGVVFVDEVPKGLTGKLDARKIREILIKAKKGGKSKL
#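 Purified P. pyralis luciferase (10nM final) with 10uM D-luciferin and 10uM ATP (Km levels) in 50mM Tris acetate pH 7.5, 10mM Mg acetate, 0.01% Tween-20, 0.05% BSA; qHTS 6-point titration, ~60 µM downward; luminescence read.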
# * = called active by the depositor; ? = inconclusive; . = no result shown; [ ] = remark or other dose. Unless noted, calls come from the whole dose curve; as a rule, active = well fitted curve in the direction sought with a large enough effect; inconclusive = small, poorly fitted or top-dose-only effect, or another doubt; inactive = no such curve, though single readings can be large; an effect the other way counts as inactive or inconclusive. Potency is the fitted concentration of half-maximal effect.
SMILES,NPC1 prom act,SMN2 splice enh,uPA generation,ELG1 genotox,Rab9 promoter act,FLuc counter
Cc1cc(C(=O)COC(=O)c2ccc3c(c2)OCO3)c(C)n1Cc1cccs1,3.55µM*,18.8%,-2.4%,23.1µM*,3.98µM*,2.69µM*
CCOc1ccc(CNS(=O)(=O)c2cc3c(cc2C)NC(=O)CO3)cc1,.,.,.,.,.,-9.8%
Cc1cc(C(=O)NCc2ccco2)no1,-5.4%,.,.,0.0%,-7.6%,-1.7%
N#Cc1c(/N=C/c2cccs2)sc2c1CCCCC2,3.55µM*,-24.5%,-11.6%,0.517µM*,2µM*,0.379µM*
COc1ccc(NC(=O)NCc2cccn2Cc2ccc(F)cc2)cc1OC,.,1.7%,.,.,.,-0.3%
COc1ccc(Oc2ccc(/C=C/C(=O)c3ccc(O)cc3)cc2[N+](=O)[O-])cc1,-0.7%,-103.5%,-10.4%,-14.9%,-8.9%,23.9µM*
CCN(CC)C(=O)c1sc2nc(-c3ccc(OC)cc3)cn2c1C,1.78µM*,?,-5.5%,?,?,7.57µM*
CC(C)(C)C1CCC(=O)N(CCSc2ccccc2)CC1 (stereo not given),2.51µM*,.,-9.5%,?,3.16µM*,7.57µM*
Cc1ccc(C)c(C(=O)COC(=O)CCN2C(=O)C3C4CCC(C4)C3C2=O)c1 (stereo not given),-5.4%,.,14.7%,2.4%,1.9%,12µM*
Nc1[nH]c(N=NC(=O)c2ccccc2O)c2ccccc12,2.82µM*,11.2µM*,-9.1%,14.6µM*,2µM*,8.49µM*
O=C(NCc1cccnc1)c1ccc(Cl)cc1[N+](=O)[O-],-2.0%,?,4.4%,3.1%,-8.3%,3.2%
COc1cccc2sc(Nc3nc(-c4ccccn4)cs3)nc12,21.5%,.,.,9.3%,?,12µM*
O=c1cc(-c2ccc(O)c(O)c2)oc2ccccc12,.,14.1µM*,.,.,.,.
CCCNC(=O)C(Cc1ccc(I)cc1)NC(=O)c1ccc2ccccc2n1 (stereo not given),9.7%,.,1.8%,-1.3%,-2.7%,4.7%
CCCNS(=O)(=O)c1ccc(NC(=O)c2ccccn2)cc1,5.2%,26.2%,3.4%,4.9%,16.7%,?
CC(C)(C)c1ccc(OCC(O)CSc2ncn[nH]2)cc1 (stereo not given),?,?,-2.5%,?,?,2.13µM*
O=C(Cn1c(-c2cccs2)cc2ccccc21)N1CCN(c2ccc(Cl)cc2)CC1,.,.,.,.,.,-2.3%
CCc1nnc(NC(=O)c2ccc(C)o2)s1,?,.,-0.5%,?,?,?
Cc1nn2cc(-c3cccc(Cl)c3)cnc2c1Cl,-11.9%,12.6µM*,-11.2%,18.2%,?,-19.5%
Cc1nc(N=Nc2ccc(O)cc2)n[nH]1,3.16µM*,.,?,?,?,16.9µM*
O=C(N/N=C/c1cc(Br)c(Br)o1)c1ccc2c(c1)OCCO2,?,.,-1.8%,4.6%,2.51µM*,12µM*
Cc1ccc(/C=N/Nc2nc3ccccc3[nH]2)s1,2.82µM*,10µM*,?,?,2.24µM*,5.36µM*
COc1ccc(NC(=O)c2ccc(NC(=O)c3ccncc3)cc2)cc1,0.5%,.,-1.2%,10.3µM*,-6.7%,0.9%
COc1ccc(NC(=O)CCCC(=O)c2ccccc2)cc1OC,-2.0%,.,-6.8%,-0.7%,10.8%,-19.8%
CC(C)(C)c1ccc(Oc2ccc(NC(=O)C3CC=CCC3C(=O)O)cc2)cc1 (stereo not given),2.3%,15.8µM*,-4.3%,-1.1%,-7.8%,26.9µM*
SMILES,NPC1 prom act,SMN2 splice enh,uPA generation,ELG1 genotox,Rab9 promoter act,FLuc counter
CCCC(=O)NC(C)c1nc2ccccc2n1Cc1ccccc1 (stereo not given),.,-2.2%,.,.,.,0.9%
O=C(COc1ccccc1Cl)c1ccc[nH]1,19.2%,?,-3.8%,?,?,?
CN(C)S(=O)(=O)c1cccc(C(=O)NCCNC(=O)c2cccc(S(=O)(=O)N(C)C)c2)c1,7.4%,.,2.9%,0.4%,-2.4%,-0.9%
FC(F)(F)c1ccc(C2=Nc3ccccc3NC(c3cccs3)=N2)cc1,.,-19.5%,.,.,.,-2.7%
Cc1ccc(C(=O)O)c(C(=O)Nc2nc(C)cs2)c1,-0.1%,-7.6%,.,1.0%,-1.4%,-1.3%
Cc1cc2nc(-c3ccc(SCc4ccccn4)nc3)[nH]c2cc1C,?,-19.3%,0.2%,-8.5%,2.51µM*,5.36µM*
Cc1ccc(CNC(=O)c2csc3c2CCCCC3)cc1,3.8%,12.3%,0.4%,1.7%,-8.7%,0.1%
O=[N+]([O-])c1ccc(O)c(/C=N/Nc2nn[nH]n2)c1,-5.8%,16.7%,2.3%,-4.0%,-3.9%,-11.4%
Cc1cccc2cc(CN(CCCO)C(=O)Nc3cccc(Cl)c3)c(=O)[nH]c12,-2.6%,-15.7%,-6.0%,-5.7%,-8.6%,21.3µM*
Cc1ccc(NC(=O)c2csc(-c3ccccc3)c2C)cc1,0.112µM*,-3.7%,-13.1%,?,0.316µM*,0.0953µM*
Cc1ccc(NC(=O)N2CCc3ccccc3C2)cc1C,2.82µM*,.,6.3%,?,3.16µM*,8.49µM*
COc1ccc(-c2cn3c(C)c(C(=O)Nc4cc(NC(C)=O)ccc4OC)sc3n2)cc1,-14.9%,13.7%,?,0.6%,-3.6%,?
Cc1ccc(C(=O)Nc2cccc(-c3ccc(N4CCOCC4)nn3)c2)cc1,2.51µM*,.,-9.0%,0.5%,3.55µM*,1.35µM*
Cc1ccc(NC(=O)c2cccs2)cc1[N+](=O)[O-],20.7%,.,-27.1%,-1.1%,26.6%,21.3µM*
O=C(CSc1nnc(-c2ccc(O)cc2)o1)Nc1ccccc1,2.51µM*,.,-9.7%,8.2µM*,2.82µM*,?
COc1ccc(CCN2C(=O)CN(C3CCCCCC3)C(=O)C2c2ccc(Cl)cc2)cc1OC (stereo not given),.,.,.,.,.,-1.5%
C=CCSC1=NC(=O)/C(=C/c2cccs2)S1,-8.1%,19.9%,-4.0%,?,-5.3%,19µM*
CCCCNC1=CC(=O)C(=O)c2ccccc21,5.6%,.,-8.9%,4.1%,11.2%,?
O=C(O)c1cccc(NC(=O)c2cccc(S(=O)(=O)N3CCCCC3)c2)c1,?,24.4%,-1.8%,?,2.82µM*,6.01µM*
COC(=O)CSc1nnc2n(-c3ccccc3)c(=O)c3c4c(sc3n12)COC(C(C)C)C4 (stereo not given),.,0.7%,.,.,.,-5.4%
CC1CCN(S(=O)(=O)c2ccc3c(c2)N(CC(=O)N2CCN(c4ccccc4)CC2)C(=O)CO3)CC1,.,-0.4%,.,.,.,-2.9%
COc1ccc(O)c(/C=N/N2CCCCC2)c1,3.16µM*,.,-2.6%,?,2µM*,9.53µM*
COc1cccc(-c2nc3ccc(C(=O)N4CCCC(O)C4)cc3o2)c1 (stereo not given),3.98µM*,.,-2.0%,?,3.55µM*,15.1µM*
Cc1nn(C(C)C(=O)N2CCCCC2)c(=O)c2c1sc1ccccc12 (stereo not given),-4.5%,-10.1%,-2.2%,-3.9%,9.4%,-3.7%
O=C(NS(=O)(=O)c1ccc(F)cc1)O[C@@H]1C(=O)c2cc(Br)ccc2O[C@H]1c1ccc2c(c1)OCO2,.,28.1%,.,.,.,.
CCc1nnc(NC(=O)/C=C/c2ccco2)s1,?,12.6µM*,-17.4%,?,1.78µM*,?
